Tat export inh = E. coli Tat export inhibitors, primary screen, MC4100, TorA-mCherry reporter, fluorescence, single point; inhibition, % at 10 µM; AID 488895, 2010; actives 0.036% (n = 340,000);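 active = mean replicate inhibition at least 50% and at least half of replicates individually reaching 50%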;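 also: exported cargo escapes ClpAP degradation while cytoplasmic cargo is degraded and loses fluorescence; 0% = median of neutral control wells and 100% = median of NaSCN control wells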
AddAB inh = growth inhibition of E. coli expressing H. pylori AddAB, primary screen, AddAB inhibitor project, absorbance | actives 0.29% (n = 330,000) | inhibition, % at 11.9 µM; in the data active = inhibition above about 12%;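 also: 0% = vehicle wells of infected cells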
E coli growth-1 = E. coli V3065 growth inhibition, primary screen, counter-screen for AddAB inhibitor project, absorbance, OD600; inhibition, % at 11.9 µM; actives 0.27% (n = 330,000); 18 h; AID 449728, 2010;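 active = inhibition above the campaign's mean inhibition across all tested compounds plus 3 SD, cut at about 9.9% in these data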;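 also: uninfected addAB+ strain grown without phage in ampicillin broth; 0% = DMSO wells and 100% = ciprofloxacin 0.95 µg/ml wells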
E coli growth-2 = E. coli growth inhibition, primary screen, OD600; OD600 absorbance (test concentration not listed); AID 1053175, 2014; Escherichia coli growth, 23 h; stronger effect = lower value; actives 0.21% (n = 330,000);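 active = OD600 absorbance below the run mean of sample wells minus 3.6 SD, in any replicate, cut at about 0.56 in these data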
phage Ecoli inh = growth loss of phage-infected E. coli, primary screen, RecBCD inhibitor project, absorbance, with phage, HTS | AID 651602, 2012 | inhibition, % at 11.9 µM | actives 0.26% (n = 360,000); in the data active = inhibition above about 11%
AddAB confirm = growth loss of phage-infected E. coli expressing H. pylori AddAB, confirmation, AddAB inhibitor project, absorbance, E. coli V3065, T4 phage, triplicate; shares compounds with AddAB inh; OD; T4 phage with gene 2 nonsense mutations; inhibition, % at 11.9 µM; actives 64% (n = 880);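 active = mean inhibition above a set limit taken from the earlier primary screen, cut at about 13% in these data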;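 also: higher means less bacterial growth since AddAB block lets phage replicate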
RecBCD counter = growth loss of RecBCD+ E. coli with mutant T4 phage, counter-screen for AddAB inhibitor project, absorbance, V66 E. coli | shares compounds with AddAB inh | OD growth | inhibition, % at 11.9 µM | actives 73% (n = 880);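 active = mean inhibition above the mean of solvent-only control wells plus 3 SD, cut at about 4% in these data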;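 also: optical density read after an 18 h incubation at 37 °C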
bact viab count = bacterial viability inhibition counter-screen, confirmation, counter-screen for AddAB inhibitor project, absorbance; inhibition, % at 11.9 µM; shares compounds with AddAB inh; actives 35% (n = 880); absorbance (AddAB counterscreen); in the data active = inhibition above about 25%
* = called active by the depositor; / = no result given. Only some compounds are listed: those with a hit (about 0.5% of all), similar ones and a draw of the others.

SMILES | Tat export inh | AddAB inh | E coli growth-1 | E coli growth-2 | phage Ecoli inh | AddAB confirm | RecBCD counter | bact viab count
O=C(NCc1cccnc1)Nc1ccc(Cl)c(Cl)c1 | -5 | 4 | 2 | 0.59 | 1 | / | / | /
COc1cc(OC)cc(C(=O)NC(C(=O)OCC(=O)Nc2ccc(C(N)=O)cc2)C(C)C)c1 (stereo unspecified) | / | / | / | 0.7 | / | / | / | /
COc1cnc(-c2ccccn2)nc1Sc1ccccc1 | -3 | 14* | 0 | 0.69 | 4 | 3 | 2 | -2
Cc1cc2cc(CNS(=O)(=O)N(C)C)ccc2[nH]1 | 2 | 34* | 26* | 0.79 | 2 | -1 | -1 | -3
O=Cc1c(-c2ccc(F)cc2)nc2ccccn12 | 1 | 98* | 97* | 0.7 | 1 | 0 | 1 | -2
c1ccc(-c2cccc(-c3ccccn3)n2)nc1 | -10 | 34* | 35* | 0.54 | / | 46* | 36* | 30*
COc1ccc(-c2nnc(NC(=O)c3ccc4c(c3)OCCO4)o2)cc1 | -8 | 1 | -4 | 0.7 | -1 | / | / | /
CCN(CC)c1ccc(C=NNC(=O)C(O)c2ccccc2)cc1 (stereo unspecified) | / | / | / | 0.71 | / | / | / | /
Cc1ccc2nc(-c3ccc(O)cc3)c(Nc3ccc4c(c3)OCCO4)n2c1 | -1 | 17* | 14* | 0.71 | 2 | -2 | -1 | -4
COc1ccc(-c2nc3ccccn3c2C=O)cc1 | 11 | 3 | 1 | 0.63 | 2 | / | / | /
Cc1ccc(-n2[nH]c(C)c(C=Nc3ccc(S(=O)(=O)Nc4nccs4)cc3)c2=O)cc1C | -6 | 11 | 8 | 0.64 | 9 | / | / | /
CC(=NNS(C)(=O)=O)c1ccccc1 | / | / | / | 0.7 | / | / | / | /
Cn1c(OCc2cccnc2)nc2c1c(=O)n(Cc1ccc(Br)cc1)c(=O)n2C | -2 | 23* | 84* | 0.69 | 2 | 0 | 1 | 1
CCCOc1ccccc1/C=N/Nc1ccnc(=O)[nH]1 | 4 | 13* | 21* | / | 1 | 100* | 4 | 68*
CC(C)CC(=O)Nc1ccccc1N1CCN(c2ccccc2)CC1 | 8 | 15* | 7 | 0.66 | 0 | -4 | 0 | -5
O=C(NCc1ccco1)c1ccc([N+](=O)[O-])o1 | -2 | 35* | 9 | / | 8 | 76* | 6.6* | 15
CC(C)CC(=O)Nc1ccccc1N1CCN(C(=O)c2ccccc2)CC1 | -7 | -3 | -1 | 0.74 | 0 | / | / | /
CCCNC(=O)c1ccc2c(=O)c(O)c(-c3ccc(F)cc3)[nH]c2c1 | -6 | 18* | 15* | 0.67 | / | 11 | 13* | 14
COc1c(N2CCNC(C)C2)c(F)cc2c(=O)c(C(=O)O)cn(C3CC3)c12 (stereo unspecified) | / | 100* | 102* | 0.061* | / | 101* | 101* | 103*
Cc1c(-n2cc(C(=O)O)c(=O)c3cc(F)c(N4CCCC(O)C4)c(F)c32)c(=O)n(-c2ccccc2)n1C (stereo unspecified) | 6 | 2 | 1 | 0.72 | 1 | / | / | /
COc1ccccc1CNC(=O)c1cc(S(=O)(=O)N2CCCC2)cn1C | -3 | 100* | 99* | 0.71 | 4 | -3 | 0 | -2
NCC1OC(OC2C(N)CC(N)C(OC3OC(CO)C(O)C(N)C3O)C2O)C(N)CC1O (stereo unspecified) | / | / | / | 0.68 | / | / | / | /
O=[N+]([O-])c1ccc(N2CCN(Cc3ccccc3)CC2)s1 | 7 | 0 | -1 | 0.66 | 1 | / | / | /
Cn1c(/C=C/c2ccc([N+](=O)[O-])o2)nc2ccccc2c1=O | -2 | 63* | 79* | 0.44* | / | 99* | 29* | 100*
CC(=O)Oc1cc(O)c2c(=O)c(OC(C)=O)c(-c3ccc(OC(C)=O)c(OC(C)=O)c3)oc2c1 | 14 | 16* | 9 | 0.62 | / | 14* | 4.2* | 9
SMILES | Tat export inh | AddAB inh | E coli growth-1 | E coli growth-2 | phage Ecoli inh | AddAB confirm | RecBCD counter | bact viab count
O=C(Nc1ccc([N+](=O)[O-])cc1)Nc1ccc(OC(F)F)c(Cl)c1 | -8 | 15* | 15* | 0.29* | 13* | 15* | 17* | 11
COc1ccc(Cl)cc1C(=O)Nc1ccc(NC(C)=O)cc1 | -4 | 1 | 0 | 0.71 | 4 | / | / | /
CC(=NNc1nc2ccc(Cl)cc2o1)c1ccccc1 | / | / | / | 0.66 | / | / | / | /
COc1ccc(OC)c(C2C/C(=N/O)C(C)C(c3cc(OC)ccc3OC)N2)c1 (stereo unspecified) | -1 | / | / | / | 1 | / | / | /
O=C(O)[C@H](O)[C@@H](O)C(=O)O | -3 | 25* | 5 | 0.7 | 0 | -2 | 0 | 0
CCN1CCN(C(=S)NC(=O)c2cc(OC)c(OC)c(OC)c2)CC1 | 2 | 1 | 2 | 0.7 | 2 | / | / | /
N/C(=N/OC(=O)c1ccccc1Cl)c1ncc([N+](=O)[O-])s1 | -11 | 14* | 10* | / | 3 | 37* | 3 | 9
CCOCCCNC(=O)Cn1cc2c(n1)CCCC2 | 2 | 14* | 4 | 0.71 | 1 | -2 | 1 | -2
COc1ccc(C(=O)NCC(=O)NN=C(C)c2ccco2)cc1OC | / | / | / | 0.7 | / | / | / | /
Cc1ccccc1COc1cccc(C=NNC(=O)c2nnn(-c3nonc3N)c2C)c1 | / | / | / | 0.68 | / | / | / | /
COc1ccc(/C=N/NC(=S)SC)cc1OC | -1 | 18* | 13* | / | 8 | 44* | 12* | 30*
O=C1N=C(N2CCCC2C(=O)O)SC1=Cc1ccco1 (stereo unspecified) | / | / | / | 0.68 | / | / | / | /
COC(=O)C(=NNc1ccccc1)Sc1nnc(-c2ccc(OC)cc2)n1C | / | / | / | 0.7 | / | / | / | /

Source: PubChem
